Inconclusive results are not listed. The source made the active and inactive calls. Unless noted, calls come from the whole dose curve; as a rule, active = well fitted curve in the direction sought with a large enough effect in the repeat runs; inconclusive = weak or mixed curves; inactive = no such curve, though single readings can be large; an effect the other way counts as inactive or inconclusive.
Key:
[1] = qHTS assay for small molecule agonists of the p53 signaling pathway (AID 651631; calls by dose curve; note: nearly all actives have a fitted effect of over 15% in size)
Outline: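 We treat p53RE-bla HCT-116 cells with compounds for 16 h at 37 °C, add LiveBLAzer B/G FRET substrate for 2 h at room temperature, and measure fluorescence intensity.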

[2] = qHTS assay for small molecules that induce genotoxicity in human embryonic kidney cells expressing luciferase-tagged ATAD5 (AID 651632); note: nearly all actives have a fitted effect of over 15% in size
Outline: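 HEK293T cells carrying a luciferase reporter tagged to ATAD5 were exposed to compound or DMSO vehicle for 16 hr at 37C, 5% CO2. Amplite was added, and after 30 min at room temperature luciferase activity was read as a marker of ATAD5 induction.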

[3] = qHTS assay for small molecule agonists of the p53 signaling pathway - cell viability (AID 651633; calls by dose curve;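 note: p53RE-bla HCT reporter cells with a stable beta-lactamase p53 reporter; series mostly up to about 83 µM; nearly all actives have a fitted effect of over 30% in size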)
Outline: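 Viability counter-read: CellTiter-Glo luminescence (30 min, room temperature) in the same p53RE-bla plates. These plates had been exposed to compounds for 16 h at 37 C.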

[4] = qHTS assay for small molecules that induce genotoxicity in human embryonic kidney cells expressing luciferase-tagged ATAD5 - cell viability (AID 651634; calls by dose curve; note: nearly all actives have a fitted effect of over 25% in size)
Outline: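 HEK293T cells expressing luciferase-tagged ATAD5 were exposed to compound or DMSO for 15.5 hr at 37C, 5% CO2. Viability was then read as live-cell protease activity by CellTiter-Fluor fluorescence after 30 min at 37C.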

[5] = qHTS assay for small molecule disruptors of the mitochondrial membrane potential - cell viability (AID 720634; calls by dose curve;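 note: human HepG2 liver cancer cells; series mostly up to about 83 µM; nearly all actives have a fitted effect of over 20% in size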)
Outline: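 HepG2 cells seeded overnight at 37 C, then exposed to compound or DMSO for 1 hr at 37 C, 5% CO2. m-MPI dye added, then CellTiter-Glo for 30 min at room temperature; viability read as ATP luminescence.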

[6] = qHTS assay for small molecule disruptors of the mitochondrial membrane potential (AID 720635)
Outline: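 Mitochondrial membrane potential tracked with Mito-MPS dye, red aggregates (ex 540/em 590 nm) against green monomers (ex 490/em 535 nm). Compound treatment 1 hr at 37C, dye 30 min in HepG2.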

[7] = qHTS assay to test for compound auto fluorescence at 535 nm (green) in HepG2 cells (AID 720675)
[8] = qHTS assay to test for compound auto fluorescence at 460 nm (blue) in HEK293 cells (AID 720678)
Outline: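 HEK293 cells (2,000/well, medium with 10% dialyzed FBS) attached 4-5 hr, then exposed to compound overnight at 37C, 5% CO2. Blue fluorescence read at 405/460 nm, with triamterene as reference fluorophore.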

[9] = qHTS assay to test for compound auto fluorescence at 590 nm (red) in HEK293 cells (AID 720679)
Outline: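 HEK293 cells (2,000/well, 10% dialyzed FBS) attached 4-5 hr, then dosed with compound or DMSO and incubated overnight at 37C, 5% CO2. Red fluorescence read at 540/590 nm, Rose Bengal sodium as reference fluorophore.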

[10] = qHTS assay to test for compound auto fluorescence at 535 nm (green) in HEK293 cells (AID 720680)
[11] = qHTS assay to test for compound auto fluorescence at 460 nm (blue) in HEK293 cell free culture (AID 720681)
Outline: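 Blue fluorescence (Ex 405/Em 460 nm, triamterene-equivalent) was read immediately after pin transfer of compound or DMSO into medium (DMEM, 10% FBS) without cells.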

[12] = qHTS assay to test for compound auto fluorescence at 535 nm (green) in HEK293 cell free culture (AID 720682)
Outline: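 Green-channel intensity (Ex/Em 485/535 nm) was recorded from compound-treated wells containing only DMEM with 10% FBS. Fluorescein provided the equivalency standard.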

[13] = qHTS assay to test for compound auto fluorescence at 590 nm (red) in HEK293 cell free culture (AID 720683)
Outline: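 Red-channel autofluorescence of compounds in culture medium (DMEM, 10% FBS), no cells, measured at 540/590 nm. Rose Bengal sodium is the reference fluorophore for equivalence.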

[14] = qHTS assay to test for compound auto fluorescence at 590 nm (red) in HepG2 cell free culture (AID 720684)
Outline: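 Steps: dispense MEM/10% FBS medium, no cells; pin compound or DMSO vehicle; read red channel, Ex/Em 540/590 nm. Output given as Rose Bengal sodium equivalents.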

[15] = qHTS assay to test for compound auto fluorescence at 460 nm (blue) in HepG2 cell free culture (AID 720685)
Outline: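 Compound (23 nL) or DMSO pinned into cell-free MEM with 10% FBS; blue fluorescence read at 405/460 nm excitation/emission, expressed as auto-fluorescence equivalency to triamterene.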

[16] = qHTS assay to test for compound auto fluorescence at 535 nm (green) in HepG2 cell free culture (AID 720686)
[17] = qHTS assay to test for compound auto fluorescence at 460 nm (blue) in HepG2 cells (AID 720687)
Outline: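 Blue-channel autofluorescence (Ex/Em 405/460 nm, triamterene-equivalent) was measured after 1 hr compound exposure at 37 C, 5% CO2. Cells were HepG2, plated overnight at 37 C in MEM plus 10% FBS.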

[18] = target: Glucocorticoid receptor (Homo sapiens) (UniProt P04150); test: qHTS assay to identify small molecule agonists of the glucocorticoid receptor (GR) signaling pathway (AID 720691; active = well fitted activation curve with a large enough effect in the signal ratio in the repeat runs, not every such curve was filed as active; the % refers to the signal ratio)
Outline: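 GR-bla HeLa cells (beta-lactamase reporter under glucocorticoid response element) were plated 4 h at 37 C/5% CO2, given compounds in DMSO, and incubated 18 h at 37 C. LiveBLAzer B/G FRET substrate was added for 2 h at room temperature, then fluorescence intensity read.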

[19] = target: Glucocorticoid receptor (Homo sapiens) (UniProt P04150); test: qHTS assay to identify small molecule antagonists of the glucocorticoid receptor (GR) signaling pathway (AID 720692; active = well fitted inhibition curve with a large enough effect in the signal ratio in the repeat runs, not every such curve was filed as active; the % refers to the signal ratio)
Outline: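 GR-bla HeLa cells (beta-lactamase reporter under glucocorticoid response element) were pre-plated 4 h at 37 C, treated with compounds plus 5 nM dexamethasone (final) for 18 h, then read by LiveBLAzer B/G FRET fluorescence after 2 h.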

[20] = qHTS assay for identifying genotoxic compounds that show differential cytotoxicity against isogenic chicken DT40 cell lines with known DNA damage response pathways - wild type cell line (AID 743012); note: nearly all actives have a fitted effect of over 60% in size
Outline: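 Parental DNA repair-proficient DT40 cells, 300 per well, were pre-incubated ~0.5 h at 37 C/5% CO2, pin-dosed with compounds in DMSO, then incubated 40 h. Viability was read as CellTiter-Glo luminescence after 30 min at room temperature.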

[21] = qHTS assay for identifying genotoxic compounds that show differential cytotoxicity against isogenic chicken DT40 cell lines with known DNA damage response pathways - Rev3 mutant cell line (AID 743014); note: nearly all actives have a fitted effect of over 55% in size
[22] = qHTS assay for identifying genotoxic compounds that show differential cytotoxicity against isogenic chicken DT40 cell lines with known DNA damage response pathways - Rad54/Ku70 mutant cell line (AID 743015); note: nearly all actives have a fitted effect of over 60% in size
[23] = qHTS assay to identify small molecule antagonists of the androgen receptor (AR) signaling pathway - cell viability counter screen (AID 743033; note: nearly all actives have a fitted effect of over 45% in size)
[24] = target: Androgen receptor (Homo sapiens) (UniProt P10275); test: qHTS assay to identify small molecule antagonists of the androgen receptor (AR) signaling pathway (AID 743035; active = well fitted inhibition curve with a large enough effect in the signal ratio in the repeat runs, not every such curve was filed as active; the % refers to the signal ratio)
Outline: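 HEK293 cells stably carrying a UAS-driven beta-lactamase reporter (AR-UAS-bla GripTite) were plated for 4 h at 37C, then given compound and the agonist R1881 and incubated 16 h. Reporter activity was read by LiveBLAzer B/G FRET fluorescence after 2 h at room temperature.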

[25] = target: Androgen receptor (Homo sapiens) (UniProt P10275); test: qHTS assay to identify small molecule agonists of the androgen receptor (AR) signaling pathway (AID 743036; active = well fitted activation curve with a large enough effect in the signal ratio in the repeat runs, with a control signal flat, not every such curve was filed as active; the % refers to the signal ratio)
Outline: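 Cell-based FRET reporter assay: HEK293 line with a UAS-beta-lactamase construct, compounds added in DMSO, 16 h exposure at 37C, then 2 h substrate step at room temperature and fluorescence intensity read.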

[26] = target: Androgen receptor (Homo sapiens) (UniProt P10275); test: qHTS assay to identify small molecule agonists of the androgen receptor (AR) signaling pathway using the MDA cell line (AID 743040; note: nearly all actives have a fitted effect of over 20% in size)
Outline: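 Cells plated, 5 h at 37C/0% CO2; compound or DMSO pinned; 16 h at 37C; ONE-Glo added; luminescence measured after 30 min at room temperature. Reporter line: MDA-kb2 with MMTV-luciferase responsive to AR and GR.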

[27] = qHTS assay to identify small molecule antagonists of the androgen receptor (AR) signaling pathway using the MDA cell line - cell viability counter screen (AID 743041; note: nearly all actives have a fitted effect of over 45% in size)
Outline: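 Cells were plated at 3,000 per well and left 5 h. Compounds in DMSO were then pinned in, followed by R1881. After 16 h at 37C, CellTiter-Fluor fluorescence gave viability.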

[28] = target: Androgen receptor (Homo sapiens) (UniProt P10275); test: qHTS assay to identify small molecule antagonists of the androgen receptor (AR) signaling pathway using the MDA cell line (AID 743042; note: nearly all actives have a fitted effect of over 55% in size)
Outline: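 Antagonist mode: compounds plus R1881 agonist added to MDA-kb2 AR-luc cells, incubated 16 h at 37C. Luciferase reporter luminescence quantified, with multiplexed CellTiter-Fluor readout for cell viability.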

[29] = qHTS assay to identify small molecule antagonists of the thyroid receptor (TR) signaling pathway - cell viability counter screen (AID 743064); note: nearly all actives have a fitted effect of over 50% in size
Outline: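 In rat pituitary GH3.TRE-Luc reporter cells co-exposed to compound and 1 nM T3 for 23.5 h, cytotoxicity was assessed with CellTiter-Fluor in the same wells, read by fluorescence.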

[30] = qHTS assay to identify small molecule antagonists of the thyroid receptor (TR) signaling pathway (AID 743065); note: series mostly up to about 70 µM; nearly all actives have a fitted effect of over 55% in size
Outline: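 Antagonism measured as loss of luciferase signal in GH3 cells stably carrying a TRE-luciferase reporter, co-treated with compound and T3 (1 nM final) for 23.5 h at 37 C. Viability was read in the same well by CellTiter-Fluor.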

[31] = tested on: thyroid hormone receptor (rat, GH3 cells); test: qHTS assay to identify small molecule agonists of the thyroid receptor (TR) signaling pathway (AID 743066; calls by dose curve)
[32] = qHTS assay to identify small molecule antagonists of the estrogen receptor alpha (ER-alpha) signaling pathway - cell viability counter screen (AID 743074; calls by dose curve;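 note: HEK293 cells carrying ER-alpha-UAS-bla reporter stimulated with 17beta-estradiol; nearly all actives have a fitted effect of over 45% in size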)
[33] = qHTS assay to identify small molecule antagonists of the estrogen receptor alpha (ER-alpha) signaling pathway using the BG1 cell line - cell viability counter screen (AID 743081);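 note: compound given together with 17beta-estradiol as the ER stimulus; series mostly up to about 70 µM; nearly all actives have a fitted effect of over 45% in size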
Aromatase (Homo sapiens) = Aromatase (Homo sapiens) (UniProt P11511); test: qHTS assay to identify aromatase inhibitors (AID 743083); note: series mostly up to about 70 µM; nearly all actives have a fitted effect of over 55% in size
[34] = qHTS assay to identify aromatase inhibitors - cell viability counter screen (AID 743084)
[35] = target: Aryl hydrocarbon receptor (Homo sapiens) (UniProt P35869); test: qHTS assay to identify small molecule that activate the aryl hydrocarbon receptor (AhR) signaling pathway (AID 743085);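 note: HG2L7.5c1 human HepG2 liver cells with stably integrated DRE-driven firefly reporter; series mostly up to about 70 µM; nearly all actives have a fitted effect of over 15% in size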
Outline: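 AhR agonist activity is inferred from enhanced light output of a DRE-controlled firefly luciferase reporter in HepG2 cells, measured with ONE-Glo following 24 h treatment at 37C.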

[36] = qHTS assay to identify small molecule that activate the aryl hydrocarbon receptor (AhR) signaling pathway - cell viability counter screen (AID 743086)
Outline: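 Cytotoxicity counter screen: CellTiter-Fluor signal (30 min, 37 C) in 4000 HepG2 cells/well carrying the DRE-luciferase reporter, following 24 h compound exposure at 37 C.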

[37] = target: Peroxisome proliferator-activated receptor gamma (Homo sapiens) (UniProt P37231); test: qHTS assay to identify small molecule agonists of the peroxisome proliferator-activated receptor gamma (PPARg) signaling pathway (AID 743094; active = well fitted activation curve with a large enough effect in the signal ratio in the repeat runs, not every such curve was filed as active; the % refers to the signal ratio)
Outline: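 GeneBLAzer PPARg UAS-bla HEK293H cells carrying a stably integrated beta-lactamase reporter were pre-incubated 5 h at 37C, then exposed to compounds in DMSO for 17 h at 37C; LiveBLAzer B/G FRET substrate was added for 1 h at room temperature and fluorescence read.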

[38] = target: Acetylcholinesterase (Homo sapiens) (UniProt P22303); test: Acetylcholinesterase (AChE) small molecule antagonists: enzyme-based qHTS assay (AID 1347397; calls by dose curve; note: nearly all actives have a fitted effect of over 55% in size); conditions: Potency: AChE enzyme activity inhibition; outcome: AChE enzyme activity inhibition
Outline: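 rhAChE 50 mU/mL (dispensed) + cpd or DMSO, 30 min RT; add DTNB/acetylthiocholine cocktail, 10 min RT; colorimetric thiocholine readout. qHTS, 1536-well format.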

[39] = target: Acetylcholinesterase (Homo sapiens) (UniProt P22303); test: Acetylcholinesterase (AChE) small molecule antagonists: fluorescence cell-based qHTS assay (AID 1347398; calls by dose curve; note: nearly all actives have a fitted effect of over 50% in size); conditions: Potency: AChE activity; outcome: AChE activity
Outline: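 Read-out is Thiolite Green fluorescence at Ex/Em = 490/520 nm, formed by reaction with thiocholine released when cellular AChE in SH-SY5Y cells hydrolyzes acetylthiocholine. Compounds were preincubated 30 min at 37 C before substrate.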

[40] = target: Acetylcholinesterase (Homo sapiens) (UniProt P22303); test: Acetylcholinesterase (AChE) small molecule antagonists: enzyme-based qHTS assay with human liver microsomes (AID 1347399; calls by dose curve; note: nearly all actives have a fitted effect of over 60% in size); conditions: Potency: qHTS inhibition; outcome: qHTS inhibition
Outline: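 Recombinant human AChE (50 mU/mL in the enzyme mix) and human liver microsomes (0.25 mg/mL final) were preincubated with compound and NADPH (0.25 mg/mL final) for 30 min at 37 C. Acetylthiocholine/DTNB was then added; thiocholine was read colorimetrically after 10 min at room temperature.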

Measured: Potency

Chain of Acetylcholinesterase (Homo sapiens) (P22303 whole entry, looked up): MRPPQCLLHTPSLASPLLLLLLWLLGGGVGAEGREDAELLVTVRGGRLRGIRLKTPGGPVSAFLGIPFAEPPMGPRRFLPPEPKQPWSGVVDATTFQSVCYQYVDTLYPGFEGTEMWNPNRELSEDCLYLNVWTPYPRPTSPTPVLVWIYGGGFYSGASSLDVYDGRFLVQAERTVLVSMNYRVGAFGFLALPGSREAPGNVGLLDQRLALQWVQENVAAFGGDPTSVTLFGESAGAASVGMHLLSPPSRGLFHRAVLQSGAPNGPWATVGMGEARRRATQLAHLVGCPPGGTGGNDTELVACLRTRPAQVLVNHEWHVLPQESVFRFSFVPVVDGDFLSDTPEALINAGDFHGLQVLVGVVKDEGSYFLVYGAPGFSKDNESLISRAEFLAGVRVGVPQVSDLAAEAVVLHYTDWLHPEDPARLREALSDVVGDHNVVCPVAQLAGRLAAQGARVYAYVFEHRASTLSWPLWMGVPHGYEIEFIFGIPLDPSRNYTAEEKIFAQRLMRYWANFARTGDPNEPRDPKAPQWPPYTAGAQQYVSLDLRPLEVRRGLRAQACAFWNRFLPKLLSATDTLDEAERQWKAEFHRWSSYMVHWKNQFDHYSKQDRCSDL
Chain of Androgen receptor (Homo sapiens) (P10275 whole entry, looked up): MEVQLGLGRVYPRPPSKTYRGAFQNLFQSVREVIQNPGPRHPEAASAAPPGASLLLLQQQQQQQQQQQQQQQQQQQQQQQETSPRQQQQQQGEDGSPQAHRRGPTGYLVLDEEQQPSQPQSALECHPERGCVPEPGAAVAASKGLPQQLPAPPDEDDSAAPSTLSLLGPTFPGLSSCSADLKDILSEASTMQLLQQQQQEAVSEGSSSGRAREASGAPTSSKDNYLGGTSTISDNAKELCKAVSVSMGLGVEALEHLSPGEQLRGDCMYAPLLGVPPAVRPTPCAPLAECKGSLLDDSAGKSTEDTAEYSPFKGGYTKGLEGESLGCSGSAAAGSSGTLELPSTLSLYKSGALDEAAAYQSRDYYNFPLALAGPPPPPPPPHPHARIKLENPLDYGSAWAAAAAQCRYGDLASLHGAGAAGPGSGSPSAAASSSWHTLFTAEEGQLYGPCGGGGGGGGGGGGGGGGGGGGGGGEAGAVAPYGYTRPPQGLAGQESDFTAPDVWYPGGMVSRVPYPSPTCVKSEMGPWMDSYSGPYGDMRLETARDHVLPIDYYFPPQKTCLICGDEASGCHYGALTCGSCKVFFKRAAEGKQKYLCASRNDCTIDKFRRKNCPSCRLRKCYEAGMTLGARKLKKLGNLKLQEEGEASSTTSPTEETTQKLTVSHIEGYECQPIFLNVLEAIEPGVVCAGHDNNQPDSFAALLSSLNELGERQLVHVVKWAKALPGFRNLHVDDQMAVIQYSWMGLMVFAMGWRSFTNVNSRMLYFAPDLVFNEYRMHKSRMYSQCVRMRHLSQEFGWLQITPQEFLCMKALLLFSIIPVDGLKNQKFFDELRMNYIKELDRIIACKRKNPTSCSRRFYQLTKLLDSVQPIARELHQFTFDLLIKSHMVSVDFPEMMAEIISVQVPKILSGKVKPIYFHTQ
Chain of Glucocorticoid receptor (Homo sapiens) (P04150 whole entry, looked up): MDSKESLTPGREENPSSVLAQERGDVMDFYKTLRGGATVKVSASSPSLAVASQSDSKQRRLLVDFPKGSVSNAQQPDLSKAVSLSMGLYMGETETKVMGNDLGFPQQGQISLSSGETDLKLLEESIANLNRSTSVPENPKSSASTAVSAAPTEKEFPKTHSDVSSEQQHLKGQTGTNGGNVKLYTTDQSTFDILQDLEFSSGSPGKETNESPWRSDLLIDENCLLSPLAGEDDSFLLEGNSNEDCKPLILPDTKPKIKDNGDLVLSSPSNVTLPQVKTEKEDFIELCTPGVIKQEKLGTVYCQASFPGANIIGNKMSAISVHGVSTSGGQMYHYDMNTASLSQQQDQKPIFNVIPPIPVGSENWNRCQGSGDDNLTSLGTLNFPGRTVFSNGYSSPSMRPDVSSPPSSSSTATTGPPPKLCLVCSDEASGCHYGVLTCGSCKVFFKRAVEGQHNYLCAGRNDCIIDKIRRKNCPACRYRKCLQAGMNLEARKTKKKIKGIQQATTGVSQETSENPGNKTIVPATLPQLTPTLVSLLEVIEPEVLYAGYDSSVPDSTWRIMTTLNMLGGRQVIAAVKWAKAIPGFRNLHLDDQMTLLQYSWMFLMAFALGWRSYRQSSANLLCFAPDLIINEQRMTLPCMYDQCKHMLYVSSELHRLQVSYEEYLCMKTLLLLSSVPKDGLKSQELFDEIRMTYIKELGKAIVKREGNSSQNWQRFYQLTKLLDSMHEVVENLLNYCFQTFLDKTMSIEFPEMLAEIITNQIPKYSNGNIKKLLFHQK
Chain of Aryl hydrocarbon receptor (Homo sapiens) (P35869 whole entry, looked up): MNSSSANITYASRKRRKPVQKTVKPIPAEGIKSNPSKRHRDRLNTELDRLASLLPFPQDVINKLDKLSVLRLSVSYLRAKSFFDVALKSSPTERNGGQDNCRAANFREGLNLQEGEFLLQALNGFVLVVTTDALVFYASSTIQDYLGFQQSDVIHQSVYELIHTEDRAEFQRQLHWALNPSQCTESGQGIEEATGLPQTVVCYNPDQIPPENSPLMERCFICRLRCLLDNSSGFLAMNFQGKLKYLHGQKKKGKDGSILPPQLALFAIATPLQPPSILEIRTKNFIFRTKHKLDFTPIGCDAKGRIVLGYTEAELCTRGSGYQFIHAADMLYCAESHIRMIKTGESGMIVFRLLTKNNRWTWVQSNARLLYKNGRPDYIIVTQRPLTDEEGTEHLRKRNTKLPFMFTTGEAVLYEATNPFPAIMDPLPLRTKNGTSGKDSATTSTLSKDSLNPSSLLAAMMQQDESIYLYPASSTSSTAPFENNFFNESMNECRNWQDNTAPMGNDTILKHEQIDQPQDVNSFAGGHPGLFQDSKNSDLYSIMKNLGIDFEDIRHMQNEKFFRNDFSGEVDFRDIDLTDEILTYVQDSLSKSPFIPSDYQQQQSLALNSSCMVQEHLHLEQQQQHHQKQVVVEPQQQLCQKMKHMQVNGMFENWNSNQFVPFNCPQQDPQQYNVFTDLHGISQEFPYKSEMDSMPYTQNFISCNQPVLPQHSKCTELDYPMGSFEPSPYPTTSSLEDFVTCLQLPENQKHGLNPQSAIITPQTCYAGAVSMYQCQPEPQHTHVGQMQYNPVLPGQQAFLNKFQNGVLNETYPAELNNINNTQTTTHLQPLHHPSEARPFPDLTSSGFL
Chain of Aromatase (Homo sapiens) (P11511 whole entry, looked up): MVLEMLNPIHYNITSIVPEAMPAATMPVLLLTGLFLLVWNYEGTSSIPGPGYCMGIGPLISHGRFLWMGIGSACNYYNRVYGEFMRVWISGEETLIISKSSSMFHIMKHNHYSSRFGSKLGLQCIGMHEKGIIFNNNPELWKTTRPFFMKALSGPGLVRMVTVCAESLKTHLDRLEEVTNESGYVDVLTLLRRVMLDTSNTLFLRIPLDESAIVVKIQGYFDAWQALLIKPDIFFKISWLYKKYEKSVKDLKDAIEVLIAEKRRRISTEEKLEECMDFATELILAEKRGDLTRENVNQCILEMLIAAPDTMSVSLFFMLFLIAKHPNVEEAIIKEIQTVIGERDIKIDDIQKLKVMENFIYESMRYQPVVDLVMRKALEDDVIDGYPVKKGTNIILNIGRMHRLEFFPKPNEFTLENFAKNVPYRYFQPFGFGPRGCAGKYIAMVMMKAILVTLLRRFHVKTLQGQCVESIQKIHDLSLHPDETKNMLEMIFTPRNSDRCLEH
Chain of Peroxisome proliferator-activated receptor gamma (Homo sapiens) (P37231 whole entry, looked up): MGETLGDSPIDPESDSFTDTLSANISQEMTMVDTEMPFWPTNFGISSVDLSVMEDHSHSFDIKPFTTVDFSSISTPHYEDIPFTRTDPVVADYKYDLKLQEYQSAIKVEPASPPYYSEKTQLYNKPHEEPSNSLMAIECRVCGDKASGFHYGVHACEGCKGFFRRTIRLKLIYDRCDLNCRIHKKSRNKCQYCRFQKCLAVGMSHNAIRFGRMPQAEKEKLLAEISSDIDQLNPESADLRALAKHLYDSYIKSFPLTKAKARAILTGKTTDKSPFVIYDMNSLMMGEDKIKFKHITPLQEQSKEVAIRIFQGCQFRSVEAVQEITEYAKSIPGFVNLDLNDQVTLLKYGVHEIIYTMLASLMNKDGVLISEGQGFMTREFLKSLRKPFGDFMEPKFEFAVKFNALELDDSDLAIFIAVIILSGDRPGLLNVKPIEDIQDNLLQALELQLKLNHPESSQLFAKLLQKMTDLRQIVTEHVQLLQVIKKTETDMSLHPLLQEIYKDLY

O=C(O)CCCO
not listed: [38] | [39] | [40]
inactive: all other assays above

Cc1c(N)cccc1C(F)(F)F
inactive: [38] | [39] | [40]

C[C@@H]1CC(=O)NN=C1c1ccc(NN=C(C#N)C#N)cc1
inactive: [38] | [39] | [40]

COC(=O)c1ccccc1OC
inactive: [38] | [39] | [40]

Reference: PubChem BioAssay (Tox21)
